The record followed here is PubChem BioAssay (EPA / NIEHS).

Several values for one entry are separate records, joined by “and”; a condition that tells them apart may be missing. Equal values may be shown once. Results filed as inconclusive are left out. Activity calls are given as the source filed them. The calls were made as follows, unless noted: active = hit-call score of the fitted dose curve at least 0.9, where 1 is the maximum; inconclusive = response in the unintended direction; inactive = score below 0.9.

Experiment [1] can be described thus: CCTE_Deisenroth_AIME_384WELL_CTox_Inactive: Cytotoxicity Assessment (CTOX) in CCTE's 384-well Estrogen Receptor Transactivation Assay without AIME metabolic competence (metabolism negative), Deisenroth Lab (AID 2284039).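 Also: cell viability via live-cell protease substrate cleaved to fluorescent probe; loss of fluorescence signal means loss of viability.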 In outline: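 VM7Luc4E2 human breast cells received conditioned medium from a 2 h incubation of chemical with alginate-water microspheres (no S9), then were exposed 24 h. Viability was read as protease-substrate cleavage to a fluorescent probe; loss of signal was fitted bidirectionally over 0.002–200 uM.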

Experiment [2] has as its system DIO2 (gene 1734). The experiment can be described thus: CCTE_GLTED_hDIO2: CCTE's human Deiodinase 2 (DIO2) Inhibition Assay, Great Lakes Toxicology and Ecology Division (GLTED) Lab (AID 2284050). In outline:
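Readout: absorbance from Sandell-Kolthoff detection of free iodide released by human DIO2 during a 3 h incubation with chemical. Cell-free format, n=3; activity fitted relative to DMSO negative control.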

Experiment [3] concerns DIO3 (gene 1735). In words: CCTE_GLTED_hDIO3: CCTE's human Deiodinase 3 (DIO3) Inhibition Assay, Great Lakes Toxicology and Ecology Division (GLTED) Lab (AID 2284055).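 Also: potency is for inhibition seen as loss of released iodide signal.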 The method, boiled down:
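hDIO3 (adenovirus-expressed) + test chemical, 3 h incubation; free iodide quantified by Sandell-Kolthoff reaction, absorbance read-out. DMSO negative control, n=3.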

Experiment [4] can be described thus: CCTE_Shafer_MEA_acute_AB: CCTE's Alamar Blue Assay for Cytotoxicity in the Neural Acute Assay, Shafer Lab (AID 2284069).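 Also: active compounds lower the viability signal compared with DMSO wells.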 The method, boiled down:
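Read-out: resazurin fluorescence (ex 544, em 590 nm) after CTB reagent at 1:6 dilution in fresh media. Cells: primary rat cortical neuron networks, DIV 13 or 15, chemically exposed on MEA plates; DMSO as negative control/baseline.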

Experiment [5] in a line: CCTE_Shafer_MEA_dev_active_electrodes_number: CCTE's Neural Network Formation Assay for Number of Active Electrodes, Shafer Lab (AID 2284040).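 As to AC50: potency for loss of active electrodes versus DMSO so lower counts are hits.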 The method, boiled down: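 Developing rat cortical networks on MEAs, exposed DIV 0–12. Value is the AUC of active-electrode counts (≥5 spikes/min) from days 5, 7, 9, 12, relative to DMSO.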
The nature of experiment [6]: CCTE_Shafer_MEA_dev_burst_rate: CCTE's Neural Network Formation Assay for Burst Rate, Shafer Lab (AID 2284042; active = hit-call score of the fitted dose curve at least 0.9, where 1 is the maximum; inactive = score below 0.9;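 as to AC50: potency for loss of burst rate below DMSO control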). In outline:
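Rat primary cortical cultures on PEI/laminin MEA; compound from plating, re-dosed at DIV 5, 9 media change. Single-electrode bursts/recording length, well mean of active electrodes; AUC over DIV 5–12 recordings; loss-of-signal vs DMSO.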

The nature of experiment [7]: CCTE_Shafer_MEA_dev_bursting_electrodes_number: CCTE's Neural Network Formation Assay for Number of Bursting Electrodes, Shafer Lab (AID 2284043).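 As to AC50: potency is for loss of bursting electrodes relative to DMSO.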 The method, boiled down:
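Rat cortical primary neurons, 48-well MEA, 16 electrodes/well; dosing DIV 0–12, re-dosed with full media change DIV 5, 9. Recordings DIV 5/7/9/12, AxIS adaptive spike detector; bursting electrode = ≥1 burst/2 min. AUC across days; loss of signal vs DMSO.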

Experiment [8] in a line: CCTE_Shafer_MEA_dev_per_burst_interspike_interval: CCTE's Neural Network Formation Assay for Burst Interspike Interval, Shafer Lab (AID 2284044; active = hit-call score of the fitted dose curve at least 0.9, where 1 is the maximum; inactive = score below 0.9;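 also: mean spike spacing inside bursts as AUC over recordings on days 5 7 9 12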;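 as to AC50: potency for a decrease of within-burst interspike interval below DMSO level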). The method, boiled down:
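Spontaneous activity of maturing rat cortical networks is recorded on DIV 5, 7, 9 and 12 under chronic compound exposure beginning at plating. Endpoint: burst interspike interval well-mean, collapsed into trapezoidal AUC and fitted in the negative direction relative to DMSO.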

Experiment [9] in a line: CCTE_Shafer_MEA_dev_burst_duration_mean: CCTE's Neural Network Formation Assay for Mean Burst Duration, Shafer Lab (AID 2284045; active = hit-call score of the fitted dose curve at least 0.9, where 1 is the maximum; inactive = score below 0.9;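 as to AC50: curve fitted for loss meaning shorter burst duration than DMSO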). The method, boiled down: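 Rat cortical cultures, 1.5 x 10^5 cells/well with laminin drop; continuous dosing days 0–12, media plus treatment refreshed DIV 5, 9. AxIS adaptive spike detection; mean single-electrode burst duration, AUC over four recordings, negative direction vs DMSO.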

Experiment [10] is described as follows: CCTE_Shafer_MEA_dev_interburst_interval_mean: CCTE's Neural Network Formation Assay for Mean Interburst Interval, Shafer Lab (AID 2284046; active = hit-call score of the fitted dose curve at least 0.9, where 1 is the maximum; inactive = score below 0.9;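 also: well-mean interburst interval of bursting electrodes as AUC over four recording days; curve fitted for decrease in interburst interval relative to DMSO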). The method, boiled down: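 Rat cortical neurons, 1.5 x 10^5 cells/well, 48-well MEA; compound from day 0 through DIV 12, media and treatment renewed DIV 5/9. Recordings DIV 5, 7, 9, 12; well-mean interburst interval → trapezoidal AUC, loss direction vs DMSO.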

A short description of experiment [11]: CCTE_Shafer_MEA_dev_inter_network_spike_interval_mean: CCTE's Neural Network Formation Assay for Mean Inter-network Spike Interval, Shafer Lab (AID 2284047; active = hit-call score of the fitted dose curve at least 0.9, where 1 is the maximum; inactive = score below 0.9). In outline: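 Primary rat cortical neurons on PEI-coated 48-well MEAs (16 electrodes/well) were exposed from plating day 0 to DIV 12, with dosing renewed at DIV 5 and 9. Recordings at DIV 5, 7, 9, 12 were collapsed by trapezoidal AUC, loss-of-signal fit vs DMSO.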

The nature of experiment [12]: CCTE_Shafer_MEA_dev_network_spike_number: CCTE's Neural Network Formation Assay for Number of Network Spikes, Shafer Lab (AID 2284048; active = hit-call score of the fitted dose curve at least 0.9, where 1 is the maximum; inactive = score below 0.9;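 also: synchronized bursts across electrodes counted on days 5 7 9 12 and integrated as AUC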;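 as to AC50: fit as a loss of signal meaning fewer network spikes than DMSO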). In outline: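 Rat cortical primary cultures on 48-well MEA (16 electrodes/well); continuous exposure DIV 0–12, full medium and treatment exchange DIV 5, 9. Readout: network spike count, AxIS adaptive detection, recordings DIV 5/7/9/12 collapsed to AUC; loss-of-signal fit, DMSO baseline.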

Experiment [13] in a line: CCTE_Shafer_MEA_dev_network_spike_peak: CCTE's Neural Network Formation Assay for Mean Number of Electrodes in Network Spike, Shafer Lab (AID 2284049; active = hit-call score of the fitted dose curve at least 0.9, where 1 is the maximum; inactive = score below 0.9;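 as to AC50: fitted for loss of signal meaning fewer electrodes in network spikes than DMSO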). The method, boiled down:
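Network-spike peak electrode count from recordings on days 5, 7, 9 and 12 was combined as trapezoidal area under the curve. Rat cortical cultures were treated continuously from plating, with compound renewed at each feed (DIV 5, 9); fits versus DMSO.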

Experiment [14] in a line: CCTE_Shafer_MEA_dev_spike_duration_mean: CCTE's Neural Network Formation Assay for Mean Spike Duration, Shafer Lab (AID 2284051; active = hit-call score of the fitted dose curve at least 0.9, where 1 is the maximum; inactive = score below 0.9;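 also: mean network spike duration pooled as area under curve over DIV 5 to 12 recordings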;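 as to AC50: potency for a decrease in mean network spike duration versus DMSO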). The method, boiled down: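 Rat cortical primary cultures, 48-well MEA (16 electrodes/well); compound from plating, renewed DIV 5, 9. Network spike duration (AxIS adaptive detector) recorded DIV 5/7/9/12, combined as trapezoidal AUC; loss direction vs DMSO.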

Experiment [15] is described as follows: CCTE_Shafer_MEA_dev_per_network_spike_spike_number_mean: CCTE's Neural Network Formation Assay for Mean Number of Spikes in a Network Spike, Shafer Lab (AID 2284053; active = hit-call score of the fitted dose curve at least 0.9, where 1 is the maximum; inactive = score below 0.9;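 as to AC50: fitted as decrease in spikes per network spike relative to DMSO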). The method, boiled down:
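Rat cortical primary cultures on 48-well MEA; compound from day 0, re-dosed with full media change DIV 5, 9. Recorded DIV 5, 7, 9, 12; spikes in 0.05 s window at network-spike peak ÷ total network spikes; AUC; loss vs DMSO.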

The nature of experiment [16]: CCTE_Shafer_MEA_dev_per_network_spike_spike_percent: CCTE's Neural Network Formation Assay for Percent of Spikes in a Network Spike, Shafer Lab (AID 2284054; active = hit-call score of the fitted dose curve at least 0.9, where 1 is the maximum; inactive = score below 0.9). The method, boiled down:
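Read-out: percent of spikes falling in a 0.05 s window at network-spike peak, from spontaneous MEA recordings on days 5, 7, 9 and 12; trapezoidal AUC; loss of signal versus DMSO. Rat cortical cultures, compound present throughout.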

Experiment [17] can be described thus: CCTE_Shafer_MEA_dev_LDH: CCTE's Lactate Dehydrogenase Assay for Cytotoxicity in the Neural Network Formation Assay, Shafer Lab (AID 2284068).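 Also: exposure for twelve days from plating with re-dosing on DIV 5 and 9.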 In outline:
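Rat cortical primary neurons, MEA culture; dosing day 0–12, full medium plus compound exchange DIV 5, 9. Read-out: LDH enzyme activity, spectrophotometric. DMSO = negative control/baseline; signal loss → cytotoxicity.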

Experiment [18] is described as follows: CCTE_Shafer_MEA_dev_AB: CCTE's Alamar Blue Assay for Cytotoxicity in the Neural Network Formation Assay, Shafer Lab (AID 2284083).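 Also: resazurin reduction fluorescence as viability of cultured neurons; twelve days of exposure from plating with re-dosing on DIV 5 and 9.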 In outline: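 Rat cortical primary cultures, 1.5 x 10^5 cells/well on MEA; continuous compound exposure over 12 days of network development, re-dosed with full medium change DIV 5 and 9. Alamar Blue fluorescence; loss of signal = cytotoxicity vs DMSO baseline.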
A general note: The colour change of resazurin is a common sign of viable cells or microbes.

Turning to `CCC(C)(C)c1ccc(O)c(C(C)(C)CC)c1`, the AC50 is 75 µM (active) in [1], 79 µM (active) in experiment [2], 18.9 µM (active) in experiment [3] and 35.4 µM (active) in [4].

Regarding `CCN1CCC2(CC1)COc1cc3c(cc12)N(C(=O)c1ccc(-c2ccc(-c4nnc(C)o4)cc2C)cc1)CC3`, the AC50 in [4] was 17.2 µM (active).

In the case of `CCOP(=S)(OCC)SCSP(=S)(OCC)OCC`, the result in [1] and in experiment [4] was inactive.

On to `Cl/C=C\C[N+]12CN3CN(CN(C3)C1)C2`, for which the call in experiment [2] was inactive. In [3], the AC50 was 100 µM (active).

On to `Cn1sc(Cl)cc1=O`, for which the AC50 in [5] was 4.47 µM (active); in experiment [6], 5.73 µM (active); in experiment [7], 5.1 µM (active); in [8] it was 7.73 µM (active); in experiment [9], 7.64 µM (active); in experiment [10], 7.54 µM (active). The AC50 is 4.45 µM (active) in experiment [12]; 3.57 µM (active) in [13]; 7.62 µM (active) in [14]; 3.51 µM (active) in experiment [15]; 7.62 µM (active) in experiment [16]; 4.61 µM (active) in experiment [17]. Also, the AC50 in experiment [18] was 5.49 µM (active). In addition, the call in experiment [11] was inactive.

For the compound `O=C(O)C(F)(F)C(F)(F)C(F)(F)C(F)(F)C(F)(F)C(F)(F)C(F)(F)C(F)(F)C(F)(F)C(F)(F)F`, the compound was classed as inactive in experiment [5], in experiment [6], in experiment [7], in experiment [8], in experiment [9] and in experiment [10]. Moreover, the call in experiment [11], in experiment [12], in [13], in [14], in [15] and in experiment [16] was inactive. Moreover, the outcome in experiment [17] and in [4] was inactive. Also, the AC50 in [2] is 50 µM (active) and 53.2 µM (active); in experiment [3] it was 19.9 µM (active) and 25.1 µM (active).

For `CC(C)(C)CC(C)(C)c1ccc(O)cc1`, the results for the AC50 in [2] and in experiment [3] were 105 µM (active) and 82 µM (active), respectively. Moreover, in experiment [4], the result was inactive.

Consider `O=C(Nc1ccc2[nH]ccc2c1)c1cc2cc(F)ccc2n1Cc1cccc(F)c1`, for which, in experiment [4], the compound was classed as inactive.

Take `CCCCCCCCc1ccc(O)cc1`: the AC50 in experiment [2] was 151 µM (active); in experiment [3] it was 19.9 µM (active). The outcome in [4] was inactive.

For `CC(C)(OO)c1ccccc1`, the compound was classed as inactive in experiment [4].

Turning to `C=CC(=O)OCCCCCC(C)C`, the results for the AC50 in experiment [2] and in experiment [3] were 21.1 µM (active) and 35.4 µM (active), respectively.

As usually defined, the AC50 is the concentration giving half of the maximal activity seen.
